The panel holds about 83,000 compounds, 20% with a hit somewhere; the sample as a whole holds those more often.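 How to read the values: 0–100, growth inhibition (40 = 60% inhibited); 0, no net growth; -100 to 0, cell death (-40 = 40% of starting cells died; -100 = all dead).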 Unmarked numbers belong to inactive results. Active and inactive are the calls of the source. How the source made its calls: active means growth percent below 10; inactive means the rest.
System: SF-268 CNS
Assay: NCI-60 one-dose screen, 48 h (100 = growth as untreated, 0 = no growth, -100 = all killed)
Conditions: 10 µM unless noted

Question: Which growth does the source give for `CC[C@H](C)[C@H]1NC(=O)[C@@H](N[C@](C)(O)[C@@H](N)CC(C)C)[C@@H](C)OC(=O)[C@H](Cc2ccc(OC)cc2)N(C)C(=O)[C@@H]2CCCN2C(=O)[C@H](CC(C)C)NC(=O)[C@@H](C)C(=O)[C@H](C(C)C)OC(=O)C[C@@H]1O` here?
Answer: Its growth is -1.13% (active).

Question: `CCNC(=O)C1CCCN1C(=O)C(CCCN=C(N)N)NC(=O)C(CC(C)C)NC(=O)C(CC(C)C)NC(=O)C(Cc1ccc(O)cc1)NC(=O)C(CO)NC(=O)C(Cc1c[nH]c2ccccc12)NC(=O)C(Cc1cnc[nH]1)NC(=O)C1CCC(=O)N1` (stereo unspecified) was tested. Which growth did it give?
Answer: Its growth is 100%.

Question: With `COC(=O)c1cc(-c2cccs2)c(C#N)c(N)c1C#N` as the compound, how does the growth read?
Answer: The growth was 99.5%.

Question: With `O=C1N=C(c2c(-c3[nH]c(=O)c4ccc(Br)cc4c3O)c(O)c3ccccc3c2O)C(=O)c2cc(Br)ccc21` as the compound, how does the growth read?
Answer: Its growth is -41.4% (active).

Question: For `CC[C@]1(O)C[C@@H]2CN(Cc3c([nH]c4ccccc34)[C@@](C(=O)OC)(c3cc4c(cc3OC)N(C)[C@H]3[C@@](O)(C(=O)OC)[C@H](OC(C)=O)[C@]5(CC)[C@@H]6C[C@@H]6CN6CC[C@]43[C@@H]65)C2)C1`, which growth is on record?
Answer: Its growth is 28.1%.

Question: How did the growth turn out when `CCOC(=O)[C@H](CSSc1ncnc2cc[nH]c12)NC(=O)[C@@H](C)c1ccc2cc(OC)ccc2c1` was run?
Answer: The growth was 33.1%.

Question: With `Cc1nc(Nc2cccnc2)sc1C(=O)/C=C/c1ccc(F)cc1` as the compound, how does the growth read?
Answer: Its growth is 42.1%.

Question: `COc1ccc(C2=CC(c3ccc(Oc4ccnc5cc(Cl)ccc45)c(OC)c3)c3c(nc(OC)[nH]c3=O)N2)cc1` (stereo unspecified) was tested. Which growth did it give?
Answer: The growth was 61.6%.

Question: Which growth does the source give for `COc1ccccc1CNCCCN1C(=O)c2ccc3c4c(ccc(c24)C1=O)C(=O)N(CCCNCCCCNCCCCN)C3=O` here?
Answer: Its growth is 4.92% (active).

Question: For `Cc1cc(C)c(S(=O)(=O)N2CCN(c3cc4c(cc3F)c(=O)c(C(=O)O)cn4C3CC3)CC2)c(C)c1`, which growth is on record?
Answer: Its growth is 56.7%.

Question: Which growth does the source give for `COc1ccc(C(=O)/C=C/c2cc(C(=O)c3cc(OC)c(OC)c(OC)c3)ccc2OC)cc1` here?
Answer: The growth was 59.2%.

Question: How did the growth turn out when `NC(=O)NC(=O)/C=C/C(=O)OCCCl` was run?
Answer: The growth was 110%.

Question: With `COc1cc2nc(N3CCC[C@@H](NC4=CC(=O)c5ccccc5C4=O)C3)nc(N)c2cc1OC` as the compound, how does the growth read?
Answer: Its growth is -47.4% (active).

Question: `O=S(=O)(c1ccccc1)n1ccc(-c2ccc3c(c2)CCO3)n1` was tested. Which growth did it give?
Answer: The growth was 92.7%.

Question: For `O=C(CNc1ccc(Cl)cc1)Nc1ccc(-c2nc3ccccc3s2)cc1`, which growth is on record?
Answer: The growth was 24.1%.

Question: For `COc1ccc(/C=C2\CCCC3=C2NC(C)=NC3c2ccc(OC)c(OC)c2)cc1OC` (stereo unspecified), which growth is on record?
Answer: Its growth is 20%.

Question: How did the growth turn out when `COc1cc(OC)c(C(=O)/C=C/c2ccc(C(F)(F)F)cc2)c(OC)c1` was run?
Answer: The growth was 55.9%.

Question: How did the growth turn out when `O=C(CCl)NCCNc1nccc(Nc2ccc(S(=O)(=O)Nc3ccccn3)cc2)n1` was run?
Answer: Its growth is 9.86% (active).

Question: For `O=C(O)c1ccc(-n2c(=O)c3ccccc3c3ccccc3c2=O)cc1`, which growth is on record?
Answer: Its growth is 99.5%.

Question: How did the growth turn out when `Cc1nn(-c2ccc(Cl)cc2)c(=O)n1CCOc1ccccc1Cl` was run?
Answer: The growth was 106%.

Question: How did the growth turn out when `CC(C)(C)OC(=O)N[C@@H](Cc1ccccc1)C(=O)N(Cc1ccccc1)C1(C(=O)NCc2ccccc2)CCN(Cc2ccccc2)CC1` was run?
Answer: The growth was 58.5%.

Question: How did the growth turn out when `COc1ccc(C(=O)c2cc(OC)c(OC)c(OC)c2)cc1/C=C/C(=O)c1ccc(OC)c(OC)c1` was run?
Answer: Its growth is 17%.

Question: For `CCCCNC(=O)NS(=O)(=O)c1ccc(N2N=C(c3ccc(C)cc3C)CC2c2ccc(OC)cc2)cc1` (stereo unspecified), which growth is on record?
Answer: The growth was 84.8%.

System: SF-295 CNS
Assay: as above
Conditions: 10 µM unless noted

Question: With `C[C@]12CC[C@@H]3c4cc(O)c(O)cc4CC[C@H]3[C@@H]1CC[C@@H]2O` as the compound, how does the growth read?
Answer: The growth was 35%.

Question: Which growth does the source give for `CCCOC(=O)C1(O)CCCC1` here?
Answer: The growth was 105%.

Question: For `COC1=CC(c2ccc[nH]2)=N/C1=C\c1[nH]c(C)c(C(=O)CCCCC(=O)NCc2ccccc2)c1C`, which growth is on record?
Answer: The growth was 51.2%.

Question: Which growth does the source give for `O=C(NNC(=S)Nc1ccccc1)c1ccccn1` here?
Answer: The growth was 42.1%.

Question: `COc1cc(NC(=O)CCl)ccc(=O)c1` was tested. Which growth did it give?
Answer: The growth was 80.9%.

Question: For `COc1ccc(S(=O)(=O)N2CCN(c3cc4c(cc3F)c(=O)c(C(=O)O)cn4C3CC3)CC2)c(OC)c1`, which growth is on record?
Answer: The growth was 91.4%.

Question: Which growth does the source give for `COc1ccc(Cn2cc(COc3cc(/C=C/C(=O)c4cc(OC)c(OC)c(OC)c4)ccc3OC)nn2)cc1` here?
Answer: The growth was 32.2%.

Question: How did the growth turn out when `COc1cc(C(=O)OCCCCCCCCCCC[P+](c2ccccc2)(c2ccccc2)c2ccccc2)ccc1O` was run?
Answer: Its growth is -31.9% (active).

Question: Which growth does the source give for `CC(C(=O)n1cc(-c2ccccc2)c(-c2ccccc2)c1)c1ccccc1` (stereo unspecified) here?
Answer: Its growth is 91.9%.

Question: With `C=CCOc1cccc(/C=C/C(=O)c2sc(Nc3cccnc3)nc2C)c1` as the compound, how does the growth read?
Answer: Its growth is 88.5%.

Question: With `O=C(CCCn1c(=O)c2sc3ccccc3c2n2nnc(-c3ccccc3)c12)NCCc1cnc[nH]1` as the compound, how does the growth read?
Answer: The growth was 8.37% (active).

Question: With `CCC1CCc2nc3sc(C(=O)Nc4cccc(C)c4)c(N)c3cc2C1` (stereo unspecified) as the compound, how does the growth read?
Answer: The growth was 70.4%.

Question: Which growth does the source give for `Cc1cccc(NC(=O)c2sc3nc4c(cc3c2N)CCCC4)c1` here?
Answer: The growth was 54.5%.

Question: `COc1ccc(-c2cn[nH]c2-c2cc(OC)c3c(c2)OCCO3)cc1` was tested. Which growth did it give?
Answer: The growth was 28.7%.

Question: How did the growth turn out when `CC(C)C[C@H](NC(=O)Cn1ccc(NCc2ccccc2)cc1=O)B(O)O` was run?
Answer: The growth was 28.4%.

Question: Which growth does the source give for `CC[C@H](C)[C@H]1NC(=O)[C@@H](N[C@](C)(O)[C@@H](N)CC(C)C)[C@@H](C)OC(=O)[C@H](Cc2ccc(OC)cc2)N(C)C(=O)[C@@H]2CCCN2C(=O)[C@H](CC(C)C)NC(=O)[C@@H](C)C(=O)[C@H](C(C)C)OC(=O)C[C@@H]1O` here?
Answer: Its growth is -52.1% (active).

Question: Which growth does the source give for `CCNC(=O)C1CCCN1C(=O)C(CCCN=C(N)N)NC(=O)C(CC(C)C)NC(=O)C(CC(C)C)NC(=O)C(Cc1ccc(O)cc1)NC(=O)C(CO)NC(=O)C(Cc1c[nH]c2ccccc12)NC(=O)C(Cc1cnc[nH]1)NC(=O)C1CCC(=O)N1` (stereo unspecified) here?
Answer: Its growth is 122%.

Question: Which growth does the source give for `COC(=O)c1cc(-c2cccs2)c(C#N)c(N)c1C#N` here?
Answer: Its growth is 103%.

Question: `O=C1N=C(c2c(-c3[nH]c(=O)c4ccc(Br)cc4c3O)c(O)c3ccccc3c2O)C(=O)c2cc(Br)ccc21` was tested. Which growth did it give?
Answer: Its growth is 17.2%.

Question: `CC[C@]1(O)C[C@@H]2CN(Cc3c([nH]c4ccccc34)[C@@](C(=O)OC)(c3cc4c(cc3OC)N(C)[C@H]3[C@@](O)(C(=O)OC)[C@H](OC(C)=O)[C@]5(CC)[C@@H]6C[C@@H]6CN6CC[C@]43[C@@H]65)C2)C1` was tested. Which growth did it give?
Answer: The growth was -13.9% (active).

Question: For `CCOC(=O)[C@H](CSSc1ncnc2cc[nH]c12)NC(=O)[C@@H](C)c1ccc2cc(OC)ccc2c1`, which growth is on record?
Answer: Its growth is 16.7%.

Question: For `Cc1nc(Nc2cccnc2)sc1C(=O)/C=C/c1ccc(F)cc1`, which growth is on record?
Answer: Its growth is 42.4%.

Question: How did the growth turn out when `COc1ccc(C2=CC(c3ccc(Oc4ccnc5cc(Cl)ccc45)c(OC)c3)c3c(nc(OC)[nH]c3=O)N2)cc1` (stereo unspecified) was run?
Answer: Its growth is 96.5%.

Question: `COc1ccccc1CNCCCN1C(=O)c2ccc3c4c(ccc(c24)C1=O)C(=O)N(CCCNCCCCNCCCCN)C3=O` was tested. Which growth did it give?
Answer: The growth was 2.29% (active).

Question: Which growth does the source give for `Cc1cc(C)c(S(=O)(=O)N2CCN(c3cc4c(cc3F)c(=O)c(C(=O)O)cn4C3CC3)CC2)c(C)c1` here?
Answer: Its growth is 33.3%.

Question: `COc1ccc(C(=O)/C=C/c2cc(C(=O)c3cc(OC)c(OC)c(OC)c3)ccc2OC)cc1` was tested. Which growth did it give?
Answer: The growth was 98.1%.

Question: Which growth does the source give for `NC(=O)NC(=O)/C=C/C(=O)OCCCl` here?
Answer: The growth was 89.1%.

Question: Which growth does the source give for `COc1cc2nc(N3CCC[C@@H](NC4=CC(=O)c5ccccc5C4=O)C3)nc(N)c2cc1OC` here?
Answer: The growth was -89% (active).

Question: Which growth does the source give for `O=S(=O)(c1ccccc1)n1ccc(-c2ccc3c(c2)CCO3)n1` here?
Answer: The growth was 83.3%.

Question: How did the growth turn out when `O=C(CNc1ccc(Cl)cc1)Nc1ccc(-c2nc3ccccc3s2)cc1` was run?
Answer: The growth was 94.6%.

Question: Which growth does the source give for `COc1ccc(/C=C2\CCCC3=C2NC(C)=NC3c2ccc(OC)c(OC)c2)cc1OC` (stereo unspecified) here?
Answer: Its growth is 3.05% (active).

Question: How did the growth turn out when `COc1cc(OC)c(C(=O)/C=C/c2ccc(C(F)(F)F)cc2)c(OC)c1` was run?
Answer: Its growth is 69.9%.

Question: Which growth does the source give for `O=C(CCl)NCCNc1nccc(Nc2ccc(S(=O)(=O)Nc3ccccn3)cc2)n1` here?
Answer: Its growth is 36.2%.

Question: `O=C(O)c1ccc(-n2c(=O)c3ccccc3c3ccccc3c2=O)cc1` was tested. Which growth did it give?
Answer: The growth was 92.7%.

Question: Which growth does the source give for `Cc1nn(-c2ccc(Cl)cc2)c(=O)n1CCOc1ccccc1Cl` here?
Answer: The growth was 72.3%.

Question: `CC(C)(C)OC(=O)N[C@@H](Cc1ccccc1)C(=O)N(Cc1ccccc1)C1(C(=O)NCc2ccccc2)CCN(Cc2ccccc2)CC1` was tested. Which growth did it give?
Answer: Its growth is 39.2%.

Question: With `COc1ccc(C(=O)c2cc(OC)c(OC)c(OC)c2)cc1/C=C/C(=O)c1ccc(OC)c(OC)c1` as the compound, how does the growth read?
Answer: The growth was -46.2% (active).

Question: How did the growth turn out when `CCCCNC(=O)NS(=O)(=O)c1ccc(N2N=C(c3ccc(C)cc3C)CC2c2ccc(OC)cc2)cc1` (stereo unspecified) was run?
Answer: The growth was 41.6%.
